In the supplement of paper PMC10849652:
The full data set covers some 8,800 targets. This sample favours those with a hit. About 0.5% of all pairs of compound and target were hits.

Tests used:
Assay in all cases: log2 fold change, soluble protein after heating vs DMSO (PISA); higher = thermal stabilisation; K562 lysate, 10 uM; active = over 0.2 and 3.5 SD of the protein, either way, in both replicates (recomputed)
lapatinib = compound: CS(=O)(=O)CCNCc1ccc(-c2ccc3ncnc(Nc4ccc(OCc5cccc(F)c5)c(Cl)c4)c3c2)o1 [lapatinib]
Method in brief: (§1)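 The values are log-two fold changes in thermal stability compared with solvent controls and come from duplicates. They were obtained by TMTpro 16plex LC-MS/MS, with channel sums equalised, on the supernatant after 21,000xg for 90 min. That supernatant came from crude K562 extract at 1 mg/mL protein treated with 10 μM compound for 30 min, heated for 3 min across 48°C-58°C, pooled and brought to 0.5% NP-40 at 4°C.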

pictilisib = compound: CS(=O)(=O)N1CCN(Cc2cc3nc(-c4cccc5[nH]ncc45)nc(N4CCOCC4)c3s2)CC1 [pictilisib]
Method in brief: as §1

crizotinib = compound: C[C@@H](Oc1cc(-c2cnn(C3CCNCC3)c2)cnc1N)c1c(Cl)ccc(F)c1Cl [crizotinib]
Method in brief: as §1

[1] = compound: C[C@H](C1=CC=C(C=C1)C(=O)NC2=C3C=CNC3=NC=C2)N
Method in brief: as §1

duvelisib = compound: C[C@H](Nc1ncnc2nc[nH]c12)c1cc2cccc(Cl)c2c(=O)n1-c1ccccc1 [duvelisib]
Method in brief: as §1

gandotinib = compound: Cc1cc(Nc2cc(CN3CCOCC3)c3nc(C)c(Cc4ccc(Cl)cc4F)n3n2)n[nH]1 [gandotinib]
Method in brief: as §1

tozasertib = compound: Cc1cc(Nc2cc(N3CCN(C)CC3)nc(Sc3ccc(NC(=O)C4CC4)cc3)n2)n[nH]1 [tozasertib]
Method in brief: as §1

doramapimod = compound: Cc1ccc(-n2nc(C(C)(C)C)cc2NC(=O)Nc2ccc(OCCN3CCOCC3)c3ccccc23)cc1 [doramapimod]
Method in brief: as §1

bafetinib = compound: Cc1ccc(NC(=O)c2ccc(CN3CC[C@H](N(C)C)C3)c(C(F)(F)F)c2)cc1Nc1nccc(-c2cncnc2)n1 [bafetinib]
Method in brief: as §1

[2] = compound: Cc1cccc(CC(=O)N2CCc3c2ccc(-c2cn(C)c4ncnc(N)c24)c3F)n1
Method in brief: as §1

nilotinib = compound: Cc1cn(-c2cc(NC(=O)c3ccc(C)c(Nc4nccc(-c5cccnc5)n4)c3)cc(C(F)(F)F)c2)cn1 [nilotinib]
Method in brief: as §1

[3] = compound: Cc1nc(Nc2n[nH]c3c2CN(C(=O)N[C@H](CN(C)C)c2ccccc2)C3(C)C)c2sccc2n1
Method in brief: as §1

dasatinib = compound: Cc1nc(Nc2ncc(C(=O)Nc3c(C)cccc3Cl)s2)cc(N2CCN(CCO)CC2)n1 [dasatinib]
Method in brief: as §1

[4] = compound: Cc1ncc(-c2ccnc(Nc3ccc(S(C)(=O)=O)cc3)n2)n1C(C)C
Method in brief: as §1

[5] = compound: Cn1cc(-c2ccc3c(c2)CCN3C(=O)Cc2cccc(C(F)(F)F)c2)c2c(N)ncnc21
Method in brief: as §1

quisinostat = compound: Cn1cc(CNCC2CCN(c3ncc(C(=O)NO)cn3)CC2)c2ccccc21 [quisinostat]
Method in brief: as §1

tipifarnib = compound: Cn1cncc1[C@@](N)(c1ccc(Cl)cc1)c1ccc2c(c1)c(-c1cccc(Cl)c1)cc(=O)n2C [tipifarnib]
Method in brief: as §1

[6] = compound: NC(=O)Nc1cc(-c2cccc(F)c2)sc1C(=O)N[C@H]1CCCNC1
Method in brief: as §1

[7] = compound: NC(=O)c1cnc(N[C@@H]2CCCC[C@@H]2N)nc1Nc1cccc(-n2nccn2)c1
Method in brief: as §1

[8] = compound: NC1(c2ccc(-c3nc4ccn5c(=O)[nH]nc5c4cc3-c3ccccc3)cc2)CCC1
Method in brief: as §1

Measured: log2 fold change

VTN (UniProt P04004)
inactive: lapatinib -0.057 | pictilisib 0.026 | crizotinib 0.019 | duvelisib 0.018 | gandotinib 0.164 | tozasertib -0.006 | doramapimod -0.023 | bafetinib -0.054 | [2] 0.148 | nilotinib 0.04 | [3] 0.064 | dasatinib 0.019 | [4] -0.102 | [5] 0 | quisinostat 0.022 | tipifarnib -0.092 | [6] 0.006 | [7] -0.063 | [8] -0.03
active: [1] -0.384

XAB2 (UniProt Q9HCS7)
Sequence of UniProt Q9HCS7 (Q9HCS7 whole entry, looked up): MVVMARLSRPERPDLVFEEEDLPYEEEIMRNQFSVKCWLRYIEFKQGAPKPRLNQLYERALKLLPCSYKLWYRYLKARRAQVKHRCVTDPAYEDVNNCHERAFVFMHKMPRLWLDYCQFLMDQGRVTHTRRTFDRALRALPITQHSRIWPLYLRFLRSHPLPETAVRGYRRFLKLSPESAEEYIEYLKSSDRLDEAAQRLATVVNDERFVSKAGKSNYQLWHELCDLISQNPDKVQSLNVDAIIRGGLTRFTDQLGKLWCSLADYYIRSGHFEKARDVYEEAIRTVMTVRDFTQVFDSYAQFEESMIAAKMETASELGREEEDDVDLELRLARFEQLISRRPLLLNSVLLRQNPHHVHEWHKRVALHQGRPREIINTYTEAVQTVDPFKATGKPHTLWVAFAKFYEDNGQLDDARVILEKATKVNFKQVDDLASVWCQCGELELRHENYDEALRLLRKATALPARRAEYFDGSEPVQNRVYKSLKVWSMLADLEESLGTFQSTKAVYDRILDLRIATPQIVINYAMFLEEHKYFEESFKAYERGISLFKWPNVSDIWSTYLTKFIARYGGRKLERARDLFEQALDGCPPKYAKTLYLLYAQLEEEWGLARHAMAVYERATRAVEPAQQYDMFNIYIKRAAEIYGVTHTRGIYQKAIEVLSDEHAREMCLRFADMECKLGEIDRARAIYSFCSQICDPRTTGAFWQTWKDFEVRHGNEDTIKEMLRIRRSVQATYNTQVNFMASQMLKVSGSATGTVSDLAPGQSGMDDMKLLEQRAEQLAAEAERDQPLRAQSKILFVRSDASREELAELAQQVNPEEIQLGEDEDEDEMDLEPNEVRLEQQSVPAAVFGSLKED
inactive: lapatinib -0.02 | pictilisib -0.051 | crizotinib -0.096 | [1] 0.025 | duvelisib 0.038 | gandotinib -0.055 | tozasertib -0.073 | doramapimod 0.01 | bafetinib 0.065 | [2] 0.028 | nilotinib 0.032 | [3] -0.002 | dasatinib -0.051 | [4] 0.048 | [5] 0.017 | quisinostat 0.106 | tipifarnib -0.046 | [6] 0.046 | [7] -0.025 | [8] -0.01

VPS4A (UniProt Q9UN37)
inactive: lapatinib 0.003 | pictilisib -0.034 | crizotinib -0.034 | [1] -0.042 | duvelisib -0.012 | gandotinib -0.066 | tozasertib 0.007 | doramapimod 0.038 | bafetinib 0.004 | [2] 0.056 | nilotinib -0.011 | [3] 0.008 | dasatinib -0.075 | [4] 0.002 | [5] 0.056 | quisinostat -0.027 | tipifarnib 0.023 | [6] 0.019 | [7] 0.004 | [8] -0.011

WDR6 (UniProt Q9NNW5)
Sequence of UniProt Q9NNW5 (Q9NNW5 whole entry, looked up): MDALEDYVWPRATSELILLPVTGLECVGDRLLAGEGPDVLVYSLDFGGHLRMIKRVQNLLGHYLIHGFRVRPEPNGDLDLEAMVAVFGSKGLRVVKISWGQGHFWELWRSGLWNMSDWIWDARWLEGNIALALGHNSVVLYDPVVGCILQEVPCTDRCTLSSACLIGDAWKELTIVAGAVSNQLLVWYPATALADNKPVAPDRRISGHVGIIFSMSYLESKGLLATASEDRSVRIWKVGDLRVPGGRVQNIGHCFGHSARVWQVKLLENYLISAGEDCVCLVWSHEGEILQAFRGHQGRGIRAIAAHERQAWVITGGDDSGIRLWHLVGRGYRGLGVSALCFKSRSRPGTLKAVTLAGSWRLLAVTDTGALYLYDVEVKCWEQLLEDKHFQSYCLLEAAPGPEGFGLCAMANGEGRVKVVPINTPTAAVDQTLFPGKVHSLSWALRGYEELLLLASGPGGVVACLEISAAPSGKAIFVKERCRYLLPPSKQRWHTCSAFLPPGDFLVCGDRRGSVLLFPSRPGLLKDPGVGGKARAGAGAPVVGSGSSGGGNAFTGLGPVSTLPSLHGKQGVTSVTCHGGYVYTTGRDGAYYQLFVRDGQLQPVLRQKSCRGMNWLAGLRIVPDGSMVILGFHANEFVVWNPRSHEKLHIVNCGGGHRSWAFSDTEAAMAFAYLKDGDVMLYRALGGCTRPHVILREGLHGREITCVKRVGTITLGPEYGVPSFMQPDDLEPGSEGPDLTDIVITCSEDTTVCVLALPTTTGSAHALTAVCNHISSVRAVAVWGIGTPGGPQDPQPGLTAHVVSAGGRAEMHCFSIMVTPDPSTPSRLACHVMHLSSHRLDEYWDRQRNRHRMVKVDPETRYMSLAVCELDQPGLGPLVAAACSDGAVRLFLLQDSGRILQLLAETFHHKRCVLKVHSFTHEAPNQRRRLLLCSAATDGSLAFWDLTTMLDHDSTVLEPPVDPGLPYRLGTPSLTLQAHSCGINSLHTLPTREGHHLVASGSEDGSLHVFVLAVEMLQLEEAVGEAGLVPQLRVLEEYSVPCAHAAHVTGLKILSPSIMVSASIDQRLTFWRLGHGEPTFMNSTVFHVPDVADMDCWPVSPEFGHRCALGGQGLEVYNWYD
inactive: lapatinib -0.023 | pictilisib -0.03 | crizotinib -0.049 | [1] -0.05 | duvelisib -0.005 | gandotinib -0.007 | tozasertib -0.013 | doramapimod -0.007 | bafetinib -0.022 | [2] 0.024 | nilotinib -0.017 | [3] 0.002 | dasatinib -0.018 | [4] -0.003 | [5] 0.026 | quisinostat -0.075 | tipifarnib 0.036 | [6] 0.033 | [7] 0.006 | [8] -0.032

VAV3 isoform 4 (UniProt Q9UKW4)
active: [1] -0.655
inactive: lapatinib -0.167 | pictilisib -0.057 | crizotinib -0.217 | duvelisib -0.008 | gandotinib 0.135 | tozasertib -0.093 | doramapimod 0.325 | bafetinib 0.023 | [2] 0.242 | nilotinib 0.155 | [3] -0.028 | dasatinib -0.061 | [4] -0.055 | [5] 0.08 | quisinostat 0.121 | tipifarnib -0.012 | [6] -0.017 | [7] -0.054 | [8] 0.038

UQCC2 (UniProt Q9BRT2)
Sequence of UniProt Q9BRT2 (Q9BRT2 whole entry, looked up): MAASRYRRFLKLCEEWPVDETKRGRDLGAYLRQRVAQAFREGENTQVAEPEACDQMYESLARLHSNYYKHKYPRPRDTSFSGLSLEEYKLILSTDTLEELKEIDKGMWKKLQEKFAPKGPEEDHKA
inactive: lapatinib 0.007 | pictilisib 0.009 | crizotinib 0.036 | [1] 0.158 | duvelisib 0.026 | gandotinib -0.091 | tozasertib -0.015 | doramapimod 0.014 | bafetinib 0.001 | [2] -0.093 | nilotinib -0.018 | [3] -0.006 | dasatinib 0.002 | [4] 0.012 | [5] -0.001 | quisinostat 0 | tipifarnib 0.058 | [6] -0.076 | [7] -0.005 | [8] 0.018

YEATS4 (UniProt O95619)
active: [1] 0.609
inactive: lapatinib 0.023 | pictilisib 0.026 | crizotinib 0.02 | duvelisib -0.015 | gandotinib -0.126 | tozasertib -0.006 | doramapimod 0.064 | bafetinib -0.033 | [2] -0.083 | nilotinib 0.1 | [3] 0.154 | dasatinib 0.11 | [4] -0.196 | [5] 0.035 | quisinostat -0.038 | tipifarnib 0.071 | [6] -0.011 | [7] 0.018 | [8] 0.044

VANGL1 (UniProt Q8TAA9)
inactive: lapatinib 0.047 | pictilisib -0.071 | crizotinib 0.031 | [1] 0.07 | duvelisib 0.099 | gandotinib 0.004 | tozasertib 0.016 | doramapimod -0.043 | bafetinib 0.016 | [2] 0.084 | nilotinib -0.086 | [3] -0.067 | dasatinib -0.019 | [4] 0.079 | [5] -0.036 | quisinostat 0.014 | tipifarnib 0.042 | [6] 0.009 | [7] 0.121 | [8] 0.034

VPS37B (UniProt Q9H9H4)
inactive: lapatinib 0.016 | pictilisib -0.053 | crizotinib 0.017 | [1] 0.034 | duvelisib -0.009 | gandotinib -0.028 | tozasertib 0.021 | doramapimod 0.006 | bafetinib -0.034 | [2] -0.04 | nilotinib 0.025 | [3] -0.078 | dasatinib -0.024 | [4] 0.046 | [5] -0.01 | quisinostat -0.05 | tipifarnib -0.002 | [6] -0.024 | [7] -0.005 | [8] 0

VPS35L (UniProt Q7Z3J2)
inactive: lapatinib -0.016 | pictilisib -0.003 | crizotinib -0.028 | [1] -0.025 | duvelisib 0.02 | gandotinib -0.029 | tozasertib 0.026 | doramapimod 0.02 | bafetinib -0.052 | [2] 0.065 | nilotinib -0.019 | [3] -0.006 | dasatinib -0.088 | [4] 0.022 | [5] 0.008 | quisinostat -0.046 | tipifarnib 0.03 | [6] 0.043 | [7] 0.001 | [8] -0.044

ZHX1 (UniProt Q9UKY1)
active: [1] -0.57 | gandotinib 0.475 | [2] 0.431
inactive: lapatinib 0.014 | pictilisib 0.003 | crizotinib 0.018 | duvelisib 0.038 | tozasertib -0.09 | doramapimod -0.013 | bafetinib -0.08 | nilotinib 0.011 | [3] -0.012 | dasatinib 0 | [4] 0.06 | [5] -0.096 | quisinostat -0.035 | tipifarnib 0.007 | [6] 0.039 | [7] -0.047 | [8] -0.011

YTHDF3 (UniProt Q7Z739)
inactive: lapatinib -0.065 | pictilisib 0.05 | crizotinib 0.01 | [1] -0.035 | duvelisib 0.017 | gandotinib 0.107 | tozasertib -0.03 | doramapimod 0.078 | bafetinib -0.073 | [2] 0.097 | nilotinib -0.246 | [3] -0.038 | dasatinib 0.022 | [4] 0.014 | [5] -0.006 | quisinostat -0.06 | tipifarnib -0.311 | [6] 0.063 | [7] -0.016 | [8] -0.039

VAC14 (UniProt Q08AM6)
inactive: lapatinib -0.034 | pictilisib -0.005 | crizotinib -0.047 | [1] -0.028 | duvelisib -0.004 | gandotinib -0.069 | tozasertib -0.005 | doramapimod 0.037 | bafetinib -0.036 | [2] 0.067 | nilotinib -0.014 | [3] 0.018 | dasatinib -0.022 | [4] 0.009 | [5] 0.058 | quisinostat -0.07 | tipifarnib -0.059 | [6] 0.012 | [7] -0.002 | [8] -0.027

ZZEF1 (UniProt O43149)
Sequence of UniProt O43149 (O43149 whole entry, looked up): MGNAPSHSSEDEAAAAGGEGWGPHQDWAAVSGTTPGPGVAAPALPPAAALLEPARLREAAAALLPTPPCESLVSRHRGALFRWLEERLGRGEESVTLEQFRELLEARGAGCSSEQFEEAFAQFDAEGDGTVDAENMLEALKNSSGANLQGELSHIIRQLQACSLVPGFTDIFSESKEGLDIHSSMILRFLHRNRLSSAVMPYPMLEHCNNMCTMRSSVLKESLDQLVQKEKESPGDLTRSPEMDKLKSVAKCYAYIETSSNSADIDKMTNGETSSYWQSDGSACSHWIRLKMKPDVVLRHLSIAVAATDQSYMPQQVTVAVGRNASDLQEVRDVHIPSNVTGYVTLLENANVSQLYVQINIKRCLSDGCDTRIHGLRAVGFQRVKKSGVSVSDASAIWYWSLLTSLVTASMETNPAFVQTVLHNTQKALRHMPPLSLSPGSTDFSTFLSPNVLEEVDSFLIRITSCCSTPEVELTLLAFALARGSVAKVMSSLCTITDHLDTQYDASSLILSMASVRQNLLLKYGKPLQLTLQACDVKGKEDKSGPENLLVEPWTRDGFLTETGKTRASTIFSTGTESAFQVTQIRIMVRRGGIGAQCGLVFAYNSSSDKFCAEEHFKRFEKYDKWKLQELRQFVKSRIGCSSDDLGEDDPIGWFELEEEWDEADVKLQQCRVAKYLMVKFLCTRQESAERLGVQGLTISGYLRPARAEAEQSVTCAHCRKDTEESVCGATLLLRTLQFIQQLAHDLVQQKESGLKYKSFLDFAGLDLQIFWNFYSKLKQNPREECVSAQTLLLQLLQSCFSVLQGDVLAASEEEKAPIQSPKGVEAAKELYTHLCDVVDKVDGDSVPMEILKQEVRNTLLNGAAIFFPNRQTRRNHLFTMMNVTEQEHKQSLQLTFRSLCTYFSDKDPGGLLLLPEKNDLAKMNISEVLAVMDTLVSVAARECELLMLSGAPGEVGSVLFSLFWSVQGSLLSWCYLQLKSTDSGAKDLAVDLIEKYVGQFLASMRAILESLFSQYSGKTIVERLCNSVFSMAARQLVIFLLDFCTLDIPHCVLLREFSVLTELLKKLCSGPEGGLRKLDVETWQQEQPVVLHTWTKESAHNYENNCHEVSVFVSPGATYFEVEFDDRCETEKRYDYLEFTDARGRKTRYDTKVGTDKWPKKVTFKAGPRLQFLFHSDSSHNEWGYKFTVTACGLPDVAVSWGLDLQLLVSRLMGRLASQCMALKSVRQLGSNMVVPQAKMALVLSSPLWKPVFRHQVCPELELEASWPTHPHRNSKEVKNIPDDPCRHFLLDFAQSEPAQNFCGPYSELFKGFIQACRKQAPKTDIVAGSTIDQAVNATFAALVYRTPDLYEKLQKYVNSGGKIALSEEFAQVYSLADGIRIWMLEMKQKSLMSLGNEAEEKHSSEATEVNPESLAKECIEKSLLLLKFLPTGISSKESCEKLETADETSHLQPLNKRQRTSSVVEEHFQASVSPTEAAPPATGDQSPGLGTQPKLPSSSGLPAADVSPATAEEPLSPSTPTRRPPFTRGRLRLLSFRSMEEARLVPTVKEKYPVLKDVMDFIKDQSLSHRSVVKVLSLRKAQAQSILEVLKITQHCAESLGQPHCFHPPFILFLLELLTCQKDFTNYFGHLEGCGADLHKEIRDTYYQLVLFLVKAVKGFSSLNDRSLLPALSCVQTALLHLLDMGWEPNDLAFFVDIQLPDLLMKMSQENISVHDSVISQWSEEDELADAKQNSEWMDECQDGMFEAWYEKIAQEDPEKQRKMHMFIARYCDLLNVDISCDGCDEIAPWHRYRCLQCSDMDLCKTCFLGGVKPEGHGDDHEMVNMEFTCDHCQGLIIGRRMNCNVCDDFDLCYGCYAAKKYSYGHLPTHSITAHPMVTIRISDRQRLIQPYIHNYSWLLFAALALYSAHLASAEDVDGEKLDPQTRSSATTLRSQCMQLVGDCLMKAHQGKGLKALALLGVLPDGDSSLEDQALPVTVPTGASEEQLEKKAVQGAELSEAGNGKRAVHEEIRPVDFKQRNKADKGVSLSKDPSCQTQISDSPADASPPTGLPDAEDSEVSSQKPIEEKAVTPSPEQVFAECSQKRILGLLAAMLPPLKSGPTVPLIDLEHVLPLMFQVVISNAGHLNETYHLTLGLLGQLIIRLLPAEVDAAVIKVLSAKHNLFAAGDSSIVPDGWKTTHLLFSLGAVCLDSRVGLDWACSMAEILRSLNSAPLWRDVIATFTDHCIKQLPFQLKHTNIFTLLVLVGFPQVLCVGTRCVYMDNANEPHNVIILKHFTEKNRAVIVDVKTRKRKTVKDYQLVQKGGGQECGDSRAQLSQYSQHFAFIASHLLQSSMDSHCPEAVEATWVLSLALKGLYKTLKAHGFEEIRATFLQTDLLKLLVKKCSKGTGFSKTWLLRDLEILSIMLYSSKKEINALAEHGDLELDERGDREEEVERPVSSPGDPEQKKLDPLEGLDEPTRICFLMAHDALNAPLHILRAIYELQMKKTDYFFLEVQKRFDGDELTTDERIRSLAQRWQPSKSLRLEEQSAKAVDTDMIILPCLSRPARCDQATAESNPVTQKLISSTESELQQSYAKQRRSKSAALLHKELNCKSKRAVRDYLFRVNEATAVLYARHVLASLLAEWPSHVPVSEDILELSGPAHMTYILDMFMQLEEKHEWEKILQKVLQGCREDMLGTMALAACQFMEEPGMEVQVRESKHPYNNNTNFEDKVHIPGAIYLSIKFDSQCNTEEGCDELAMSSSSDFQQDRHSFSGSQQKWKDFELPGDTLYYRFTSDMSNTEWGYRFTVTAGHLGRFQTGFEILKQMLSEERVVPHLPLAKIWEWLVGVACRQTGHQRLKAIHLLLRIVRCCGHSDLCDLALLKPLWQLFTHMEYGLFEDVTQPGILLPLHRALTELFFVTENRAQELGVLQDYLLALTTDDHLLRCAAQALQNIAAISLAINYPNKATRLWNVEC
inactive: lapatinib -0.023 | pictilisib -0.024 | crizotinib -0.092 | [1] -0.113 | duvelisib 0.028 | gandotinib 0.038 | tozasertib -0.011 | doramapimod 0.029 | bafetinib -0.083 | [2] 0.123 | nilotinib -0.022 | [3] 0 | dasatinib -0.018 | [4] 0.015 | [5] -0.006 | quisinostat -0.07 | tipifarnib 0.007 | [6] 0.008 | [7] 0.021 | [8] -0.03

WDR45 isoform 2 (UniProt Q9Y484)
active: [1] -0.229
inactive: lapatinib -0.002 | pictilisib -0.011 | crizotinib -0.048 | duvelisib -0.04 | gandotinib -0.051 | tozasertib -0.025 | doramapimod 0.054 | bafetinib -0.047 | [2] 0.179 | nilotinib 0.04 | [3] -0.01 | dasatinib -0.085 | [4] -0.027 | [5] 0.049 | quisinostat 0.06 | tipifarnib 0.009 | [6] 0.013 | [7] -0.042 | [8] -0.028

ZFPM1 (UniProt Q8IX07)
inactive: lapatinib -0.003 | pictilisib -0.008 | crizotinib -0.135 | [1] 0.009 | duvelisib 0.001 | gandotinib -0.079 | tozasertib -0.118 | doramapimod 0.023 | bafetinib -0.077 | [2] -0.018 | nilotinib 0.036 | [3] -0.075 | dasatinib -0.087 | [4] 0.042 | [5] 0.095 | quisinostat -0.189 | tipifarnib 0.044 | [6] 0.034 | [7] -0.082 | [8] -0.018
